# Laboratory results reported in PubChem BioAssay AID1259422 (The Scripps Research Institute Molecular Screening Center, 2018).
# The whole screen tested about 640,000 compounds, of which about 9,300 (1.5%) were called active. Only a selection was taken, and actives are over-represented in it overall. Values without a mark were called inactive. Cut-off read from the data, not from the text of the source: active = inhibition above about 32%; inactive = the rest.
# Assay: TEAD-YAP interaction inhibition, primary screen, TEAD-YAP interaction inhibitor project, luminescence, HEK-TIYL cells (AID 1259422);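 note: 0% = median of test compound wells and 100% = reference inhibitor wells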
# Details: TEAD-Gal4/YAP UAS-luciferase luminescence, at 9.12 µM, hits give high values
row,SMILES,inhibition
1,c1ccc(-n2nnnc2SCc2nc3ccccc3s2)cc1,-47.7%
2,COc1ccc(-n2nnnc2SCc2nc(N)nc(N3CCOCC3)n2)cc1,-11.4%
3,CS(=O)(=O)c1cccc(S(=O)(=O)N2CCCc3ccccc32)c1,3.88%
4,CCc1ccccc1N(CC(=O)Nc1cccc(F)c1)S(C)(=O)=O,-13.9%
5,Oc1c(C(c2ccc(F)cc2)N2CCOCC2)sc2ncnn12 (stereo not drawn),-3.52%
6,Nc1ncnc(NCc2ccc(Cl)cc2)c1[N+](=O)[O-],-0.74%
7,NC(=O)c1c(NC(=O)c2cc(=O)c3ccccc3o2)sc2c1CCCCC2,32.9% (active)
8,COC(=O)COc1ccc(NC(=O)COc2ccccc2)cc1,0.58%
9,O=C(NCc1ccc(F)cc1)c1ccc2nc3[nH]c4ccccc4c3nc2c1,4.49%
10,Cc1cc(C)cc(NC(=O)CCCn2c(=S)[nH]c3ccccc3c2=O)c1,34.5% (active)
11,CCCCCCCCCc1ccc(OCCOCCOCCOCCOCCOCCOCCOCCOCCO)cc1,34.7% (active)
12,CC(C)n1cnc2c(NCCc3ccc(O)cc3)nc(Nc3cccc(N(C)C)c3)nc21,-1.31%
13,CCOC(=O)Cn1c(=O)c2c(nc3n2CC(C)CN3c2ccccc2C)n(C)c1=O (stereo not drawn),2.64%
14,COc1ccccc1-n1nnc(C(=O)N2CCCCC2)c1N,-0.58%
15,CCN(CC)C(=O)C1CCCN(c2nc(NC3CC3)c3ncn(-c4ccccc4)c3n2)C1 (stereo not drawn),9.83%
16,COc1ccc(C)c(Cn2c(-c3nonc3N)nc3ccccc32)c1,53.5% (active)
17,O=C(O)CCCCCN1C(=O)/C(=C\c2cccs2)SC1=S,28.4%
18,CC(C)(C)c1ccc(C(=O)NNC(=O)c2ccccn2)cc1,41.6% (active)
19,CC(=O)Nc1nc2cc([N+](=O)[O-])c(C)cc2s1,-21.7%
20,Cc1c(C(=O)NCC2CCCO2)sc2ncn(Cc3ccccc3F)c(=O)c12 (stereo not drawn),2.38%
21,CC1=C(C(=O)OCCOc2ccccc2)C(c2cccc(Cl)c2Cl)C2=C(CC(c3ccccc3)CC2=O)N1 (stereo not drawn),5.89%
22,CC(C)[C@@H](CO)Nc1ccc2ncc(-c3ccc(C#N)cc3)n2n1,29.7%
23,COc1ccc(C(=O)n2nnc3ccccc32)cc1,-1.4%
24,CN1CCN(S(=O)(=O)c2ccc(Sc3ccc(Br)cc3)c(C(=O)O)c2)CC1,-2.07%

row,SMILES,inhibition
1,COc1ccccc1-n1nnnc1S(=O)(=O)Cc1ccc(Cl)cc1,48.7% (active)
2,O=C(NCC1CCC2(CCN(Cc3ccccc3)CC2)O1)c1ccc(F)c(Cl)c1 (stereo not drawn),-14.8%
3,Brc1ccc(C2=CC(c3cccc(Br)c3)n3ncnc3N2)cc1 (stereo not drawn),3.83%
4,Cc1ccc2nc(-c3ccc(NC(=O)CSc4n[nH]c(N)n4)cc3)sc2c1,48.5% (active)
5,c1ccc(-c2nc3nc(-c4cccs4)cn3nc2-c2ccccc2)cc1,-28.9%
6,Cc1cccc2nc(NC(=O)c3ccnn3C)sc12,-7.31%
7,O=[N+]([O-])c1ccc2c(c1)nc1ccccn12,-11.7%
8,CCOc1ccc2cc(C#N)c(SCC(=O)NCc3ccc(OC)cc3)nc2c1,3.49%
9,CCCOCCOC(=O)c1[nH]c2c(c1C)C(=O)CC(c1ccc(OC)cc1)C2 (stereo not drawn),-2.72%
10,CCOC(=O)C1CCN(c2nc(-c3cccnc3)nc3c2CN(S(C)(=O)=O)CC3)CC1,9.38%
11,COc1ccc(CCNC(=O)CCS(=O)(=O)c2cccc3cccnc23)cc1OC,10.6%
12,CC(C)c1ccc(S(=O)(=O)N2CCN(C(=O)/C=C/c3ccccc3)CC2)cc1,5.06%
13,Cc1ccc2nc(-c3cccc(NC(=O)c4cc([N+](=O)[O-])ccc4Br)c3)oc2c1,6.62%
14,O=C(NCc1ccc(Cl)cc1)N1CCN(Cc2nc(-c3ccco3)cs2)CC1,41.8% (active)
15,Cc1ccc2[nH]c3c(c2c1)CCCC3NCc1ccccc1 (stereo not drawn),53.6% (active)
16,COc1ccc(N2C(=O)CC(NNC(=O)c3ccccc3O)C2=O)cc1 (stereo not drawn),8.23%
17,CN(C)c1ccc(NC(=O)CSc2nc3cc4c(cc3cc2C#N)OCCO4)cc1,66.1% (active)
18,CCn1cc(C(=O)OCc2c(F)cccc2Cl)c(=O)c2ccc(C)nc21,-3.49%
19,CNC(=O)c1ccccc1Nc1cc(NC(=O)C(F)(F)c2ccccc2)ncc1C(F)(F)F,41.9% (active)
20,CCC(=O)N(CCO)Cc1cc2cc(CC)ccc2[nH]c1=O,10.6%
21,CCC(=O)Nc1ccc(C2=NNC(=NC)SC2)cc1,-4.44%
22,N#Cc1c(NC(=O)/C=C/c2cccc([N+](=O)[O-])c2)sc2c1CCCC2,-1.55%
23,O=C(O)CCCCCN1C(=O)/C(=C/c2ccc3c(c2)OCO3)SC1=S,43.9% (active)
24,O=C1CSC(c2ccc(F)c(F)c2)N1c1ccc(Br)cc1 (stereo not drawn),-4.77%

row,SMILES,inhibition
1,COc1ccc(C2=N/C(=C\c3cc(OC)c(OC)c(OC)c3)C(=O)O2)c(Cl)c1,-1.56%
2,O=C1C(Nc2ccc(F)c(F)c2)=C(N2CCCCC2)C(=O)c2ccccc21,-7.95%
3,FC(F)(F)c1cnc(Nc2ccc(N3CCOCC3)cc2)cc1-n1ncc2ccccc21,-4.45%
4,Brc1cccc(-c2cnc3ccc(NC4CCOCC4)nn23)c1,29.9%
5,Cc1nc(NC(=O)/C=C/c2cccc([N+](=O)[O-])c2)sc1C(=O)N(C)C,-12.3%
6,CC(=O)NC1=NN(C(C)=O)C(C)(c2ccc(Cl)s2)S1 (stereo not drawn),63.5% (active)
7,O=C(Nc1ccc(Br)cc1)c1cc2ccccc2c(=O)o1,-8.82%
8,CCOc1cc(/C=C2/N=C(c3ccc(Cl)cc3)OC2=O)ccc1OCc1ccc(Cl)cc1,-7.55%
9,O=c1oc2ccc(Br)cc2cc1-c1cn2c(n1)sc1ccccc12,2.88%
10,CCOC(=O)c1ccc(NC(=O)C2CC(=O)N(CCc3ccccc3)C(=Nc3ccccc3)S2)cc1 (stereo not drawn),5.21%
11,Nc1c(C(=O)c2ccc(Br)cc2)sc2nc3c(cc12)CCCC3,-11.1%
12,CC(=O)N1CCN(c2nc(Nc3ccccc3C(=O)c3ccccc3)nc(OC(C(F)(F)F)C(F)(F)F)n2)CC1,10.2%
13,Cc1cc(C)c(NC(=O)c2c(Cl)nc(C)c(Cl)c2C)c(C)c1,-2.91%
14,O=C1c2ccccc2S(=O)(=O)N1c1ccc(Cl)cc1Cl,6.48%
15,OCCCNc1ccc2ncc(-c3ccc(N4CCOCC4)cc3)n2n1,19.8%
16,COc1ccccc1-c1cc2nc(C)c(CCC(=O)Nc3ccccc3C(N)=O)c(C)n2n1,12.4%
17,O=S(=O)(O)CCC[n+]1ccc(/C=C/c2c[nH]c3ccccc23)cc1,3.32%
18,Cc1ccc(Nc2nc(-c3ccc(Cl)cc3)cs2)cc1,-86.7%
19,COc1ccc(NC(=O)CSc2nc3c(sc(=S)n3-c3ccccc3F)c(=O)n2-c2ccc(F)cc2)c(OC)c1,15.7%
20,O=C(CSc1nc(=O)[nH]c2c1CCC2)N1CCCCCC1,1.26%
21,COC(=O)c1c(NC(=O)c2cc3ccccc3oc2=O)sc2c1CCCC2,-7.92%
22,COc1cccc(OC)c1C(=O)N1CCN(c2cccc(C)c2C)CC1,4.01%
23,COc1cc(C=O)ccc1OS(=O)(=O)c1ccc(Cl)cc1,-7.3%
24,CCOc1ccc(C2C(C#N)=C(N)N(c3cccc(C)c3)C3=C2C(=O)CC(C)(C)C3)cc1 (stereo not drawn),56.6% (active)

row,SMILES,inhibition
1,COC(=O)c1sc(NC(=O)C2CCCCC2)c(C#N)c1C,1.29%
2,O=S(=O)(c1ccc2c(c1)OCCCO2)N1CCCc2ccccc21,63.8% (active)
3,c1ccc(OCCNc2cc(-c3ccccc3)ncn2)cc1,-25.8%
4,CCOc1ccc(NC(=O)c2ccc(F)c(S(=O)(=O)NCCc3ccccc3)c2)cc1,20.5%
5,O=C(Nc1ccc2c(c1)CN(C1CCOCC1)CC2)c1ccc(C(F)(F)F)cc1,17.5%
6,CC1CCCC(NC(=O)C(C)n2c(=O)c3cccn3c3cccnc32)C1C (stereo not drawn),3.19%
7,Cc1cc(N2CCCC2)nc(Nc2ccc(NC(=O)c3c(F)cccc3Cl)cc2)n1,42% (active)
8,CC(=O)c1ccc(OCc2cc(C(=O)NCc3cccc(-n4cccn4)c3)no2)cc1,-59.7%
9,Cc1cc(NCc2ccccc2)nc(-n2nc(C)cc2C)n1,65.4% (active)
10,O=C(Nc1cccc(O)c1)c1cncc(Br)c1,-19.1%
11,O=C(NCC1CCCO1)c1ncoc1-c1cccc(Cl)c1 (stereo not drawn),-34.8%
12,COc1cccc(/C=C/C(=O)c2cc3ccccc3oc2=O)c1,-6.12%
13,Cc1cccc(-c2nc(-c3ccc(Cl)cc3)no2)c1,-40.1%
14,C/C(CC(=O)Nc1cccc2ccccc12)=N\NC(=O)c1cccnc1,-13.7%
15,Cc1ccc(C(=O)N/N=C\c2ccc(-c3cccc(C(=O)O)c3)o2)cn1,-9%
16,N#Cc1ccc(-c2csc(NC(=O)c3cc([N+](=O)[O-])ccc3Cl)n2)cc1,14%
17,Cc1cc(/C=C2\C(=N)N3N=C(S(C)(=O)=O)SC3=NC2=O)c(C)n1-c1ccc(F)cc1,4.07%
18,Cc1nnc(NC(=O)CSc2nc3ccccc3cc2C#N)s1,-10.2%
19,CN(CC(=O)Nc1ccccc1F)CC(=O)Nc1ccccc1Br,-1.95%
20,Cn1cc(S(=O)(=O)N2CCCC2)cc1C(=O)N1CCC(Cc2ccccc2)CC1,-7.23%
21,O=C(c1nc2ccc(Cl)cn2c1CNCCn1cccn1)N1CCc2ccccc2C1,7.89%
